This note sets out measurements from PubChem BioAssay (NCI).

About 83,000 compounds went through this panel and 20% of them were active in at least one assay; those are over-represented in the sample as a whole.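 Values shown are percent growth following 48 h exposure of cells in 96-well plates to a single concentration of compound; below 10 was considered active.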 Unmarked numbers belong to inactive results. Active and inactive are the calls of the source.

The test concerns HL-60(TB) leukemia. Description: NCI-60 one-dose screen, 48 h (100 = growth as untreated, 0 = no growth, -100 = all killed). The conditions noted are these: 10 µM unless noted.
For the compound `Nc1nc(SCc2ccccc2)c2ncn(C3CCCC3)c2n1`, the growth was 75.2%. The result for `CC1(c2ccc3ccccc3c2)CCC(=O)O1` (stereo not given) reads 92.7%. The result for `O=c1oc2ccc(F)cc2c(=O)n1-c1ccc(Br)cc1F` reads -45.3% (active). Consider `O=C(Nc1ccc(Nc2ncnc3sc4c(c23)CCOC4)cc1)Nc1ccc(Cl)c(C(F)(F)F)c1`, for which the growth was 98.9%. The result for `CCCCC(CCCCCC(CCCC)NCc1ccc2c(c1)OCO2)NCc1ccc2c(c1)OCO2` (stereo not given) reads -76.6% (active); that for `C[N+](C)(C)CCOC(OCC[N+](C)(C)C)(c1ccccc1)c1ccccc1`, 110%. Take `COc1cc(-c2nc3nc4sc(C)c(C)c4c(=O)n3[nH]2)cc(OC)c1OC`: the growth was 80.7%. In the case of `CN(C)CC1C(=O)O[C@H]2[C@H]1CC/C(COC(=O)c1cc3ccccc3[nH]1)=C\CC[C@@]1(C)O[C@@H]21` (stereo not given in full), the growth is -36% (active). The figure for `CCOC(=O)c1ccc2c(c1)c1c(C)c3cnccc3c(C)c1n2C` is -18.8% (active); for `CCOC(=O)CC(C#N)(CC(=O)OCC)C(=O)OCC` it is 102%.

Turning to `O=C(c1ccccc1O)N1CCCC1`, the growth was 91.8%. As to `COc1ccc(C(=O)COc2cccc(/C=C3\COc4ccc5ccccc5c4C3=O)c2)cc1`, the growth was 72.1%. Regarding `O=c1nc(NO)[nH]c(=O)n1Cc1ccc(F)cc1`, the growth was 103%. `NC(=S)NS(=O)(=O)c1ccc(N)cc1`: the growth is 94.5%. The figure for `CCN(CC)c1ccc2nc3ccc(N=Nc4ccc(N(C)C)cc4)cc3[n+](-c3ccccc3)c2c1` is -32.2% (active); for `COc1ccc2[nH]c(=O)c(CNc3ccc(Nc4nccc(-c5ccc(Cl)cc5)n4)cc3)cc2c1` it is 78.2%; for `CCC1NC(=O)c2cc(S(N)(=O)=O)c(Cl)cc2N1` (stereo not given) it is 120%. The figure for `Nc1nc2ncc(CNc3ccc(C(=O)N[C@@H](CCc4nn[nH]n4)C(=O)O)cc3)nc2c(=O)[nH]1` is 109%; for `O=C(Nc1cccc(-n2ccc3c(NC(=O)c4ccccc4)ncnc32)c1)Nc1ccc(Cl)c(C(F)(F)F)c1` it is -1.92% (active); for `COc1ccc(/C=N\NC(=O)CN2CCN(c3cc4c(cc3F)c(=O)c(C(=O)N/N=C/c3ccc(OC)cc3)cn4C3CC3)CC2)cc1` it is 86.6%. The result for `CN1CCN(c2ccc(Nc3ncc4[nH]c(=O)n(Cc5ccccc5N)c4n3)cc2)CC1` reads 97.2%; that for `COC1=C(OC)C(=O)C(SC/C=C(\C)CCCC(C)CCCC(C)CCCC(C)C)=CC1=O` (stereo not given), -36.3% (active). Turning to `COc1ccc(C2=CC(c3cc(OC)c(OC)c(OC)c3)n3ncnc3N2)cc1` (stereo not given), the growth was -29.9% (active). The figure for `O/N=C1\c2ccccc2-c2ccc(F)cc21` is 92.3%. Take `Cc1ccc(/C=C2\COc3ccc(O)cc3C2=O)cc1`: the growth is -31.7% (active). The result for `Nc1cccc(C(=O)Nc2ccc3c(O)c(N=Nc4ccc(N=Nc5ccc(S(=O)(=O)O)cc5)cc4)c(S(=O)(=O)O)cc3c2)c1` reads 88.7%; that for `O=C1CCc2c(sc3[nH]c(=S)n(-c4cc(C(F)(F)F)cc(C(F)(F)F)c4)c(=O)c23)C1`, -14.2% (active); that for `Nc1nc(N)c2cc(S(=O)(=O)c3cccc(C(F)(F)F)c3)ccc2n1`, 30.9%.

Regarding `CCCCCCCC/C=C/CCCCCCCC1=NC(C)(C)CN1CCO`, the growth was -61.5% (active).

On to `CC1SC(c2ccc(OCc3ccccc3)cc2)N(NC(=O)C(O)(c2ccccc2)c2ccccc2)C1=O` (stereo not given), for which the growth was 14.5%. The result for `CC(c1cc(Cl)ccc1O)c1cc(Cl)ccc1O` reads 34.1%; that for `CCCCCc1cc[n+](CC(=O)c2ccc(Cl)cc2)cc1`, 94%; that for `Cc1ccc2nc(/C=C/c3ccc(N(C)C)cc3)cc(C)c2c1`, 15.2%. The result for `COc1cc(F)c(F)c(Nc2ccc(I)cc2F)c1NS(=O)(=O)C1(C[C@H](O)CO)CC1` reads 23.9%; that for `Cc1ccc(OCCn2ccc(=O)n(CCOc3ccc(Cl)cc3C(=O)c3cc(C)cc(C)c3)c2=O)cc1`, 33.4%. As to `Cc1nc2sc(C(=O)Nc3ccc(Cl)cc3)c(N)c2cc1C(O)c1ccccc1` (stereo not given), the growth was 2.56% (active). For the compound `NC(=S)N/N=C/c1ncccc1O`, the growth is -23.2% (active). The figure for `CCc1ccc2c(c1)N(CCO)C1=C(C(=O)OC1)C2c1cccc(Cl)c1` (stereo not given) is -19.4% (active); for `Cc1ccc(O)c(NC(=O)c2cccc(Nc3ccnc(C(F)(F)F)c3)c2)c1` it is -11.8% (active); for `NC(=O)NC1(C(=O)O)CCCC1` it is 97.1%.
